Screening data from PubChem BioAssay.
TDP1 cell CPT = DT40-hTDP1 cell growth loss with CPT; chicken DT40 Tdp1-/-;hTDP1 cells + 20 nM CPT, ATP luminescence, 48 h; Potency, µM (highest dose often 46.2 µM), actives largely listed as inhibitors; hit rate 12% among 420,000; AID 686979; further: nearly all actives have a fitted effect of over 55% in size
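Chicken DT40 Tdp1-/- cells stably complemented with human TDP1 were seeded at 400 cells/well in medium containing 20 nM camptothecin, exposed to pin-transferred compounds, and grown at 37 °C for at least 48 hr. Viability was read as ATP luminescence.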
TDP1 inh = TDP1 (human) enzyme inhibition. Q9NUW8. recombinant TDP1, AlphaScreen DNA substrate cleavage. Potency, µM (series often up to 130 µM), most hits filed as inhibitors. hit rate 0.28% among 350,000; further: nearly all actives have a fitted effect of over 40% in size
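Compounds were preincubated with Tdp1 (1 nM final) for 15 min at room temperature before substrate (15 nM final) started a 5 min reaction; beads (10 ug/ml final) were then added for 10 min before AlphaScreen detection.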
ClpP mod = qHTS Assay for Activators of ClpP; ATP-dependent Clp protease proteolytic subunit (Bacillus subtilis (strain 168)), P80244; purified B. subtilis ClpP, FRET peptide cleavage, 20 min; Potency, µM (doses to about 57.5 µM); hit rate 1.9% among 340,000; active means well fitted falling curve with a large enough effect; inconclusive means small, poorly fitted or top-dose-only effect; inactive means no such curve, though single readings can be large or run the other way; further: the source files actives as falling curves though it sought activators and does not explain the sign; nearly all actives have a fitted effect of over 65% in size
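FRET quenching reversal measured ClpP activation: 10 microg/mL B. subtilis ClpP at pH 8 with the FRET-FV decapeptide, read at 430 nm after 320 nm excitation. The 20-min minus 0-min signal was scaled between DMSO/no-enzyme wells and ADEP (5.8 microM final).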
TDP1 cell noCPT = qHTS for Inhibitors of human tyrosyl-DNA phosphodiesterase 1 (TDP1): qHTS in cells in absence of CPT | DT40 Tdp1-/- hTDP1 cells, no CPT, ATP luminescence, 48 h | Potency, µM (series often up to 46.2 µM), hits mostly inhibitors | hit rate 15% among 420,000 | AID 686978, 2013; further: nearly all actives have a fitted effect of over 55% in size
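Chicken DT40 Tdp1-/- cells complemented with human TDP1, screened without camptothecin (DMSO vehicle only), 400 cells/well. Compounds pin-transferred, cells incubated at 37 °C for at least 48 hr. Growth read as ATP-dependent luminescence (CellTiter-Glo, 30 min at RT).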
A number is an active result; - = inactive; ? = inconclusive; . = no result shown; [ ] = dose if it differs, or a comment. Rows were chosen to be rich in hits. Some 17% of all compounds tested hit in one or more screens of this group. Unless noted, the call rests on the fitted dose curve; in most records, active means well fitted curve in the direction sought with a large enough effect; inconclusive means small, poorly fitted or top-dose-only effect, or another doubt; inactive means no such curve, though single readings can be large; an effect the other way counts as inactive or inconclusive.

SMILES	TDP1 cell CPT	TDP1 inh	ClpP mod	TDP1 cell noCPT
Cc1cnn(-c2cc(N/N=C/c3ccccc3Cl)ncn2)c1	?	-	-	?
CCN(CC)S(=O)(=O)c1cccc(-c2nnc(SCc3ncc(-c4ccccc4)o3)n2C)c1	?	-	-	18.4µM
COc1cccc(CNC(=O)c2c3c(nc4ccccc24)C(=O)N(C2CCCCC2)C3)c1	13µM	-	-	21µM
COc1ccc2cc(-c3[nH]ncc3CN3CCCC3c3nonc3C)ccc2c1 (configuration not stated)	?	-	-	23.1µM
COCCCn1c(=O)c2sccc2n2c(CCCC(=O)Nc3cc(C)cc(C)c3)nnc12	?	-	-	?
Fc1ccccc1OCC1CCCN(Cc2nc(CC3CC3)no2)C1 (configuration not stated)	-	-	.	-
Cc1cccc(C(=O)N2CCc3cc(CNC(=O)CSc4ccccc4)ccc32)c1	-	-	-	-
COc1ccc2ccccc2c1CN1CCc2nnc(C(NS(C)(=O)=O)C(C)C)n2CC1 (configuration not stated)	?	.	.	-
COc1ccc(C)cc1N(CC(=O)Nc1cccc(N(C)S(C)(=O)=O)c1)S(C)(=O)=O	21µM	-	-	?
CCN(CC)S(=O)(=O)c1cccc(C(=O)NCC(c2ccccc2)N(C)C)c1 (configuration not stated)	-	-	.	-
CCCn1c2c(c(O)c(C(=O)Nc3nc(C)cs3)c1=O)CCCC2	.	-	.	.
COC(=O)c1ccc(OCCOc2ccccc2C)cc1	-	79µM	-	-
CCn1c(N2CCN(CC(=O)Nc3cccc(C)c3C)CC2)nc2ccccc21	-	-	-	21µM
CC(C)[C@H](NC(=O)[C@@H]1Cc2c([nH]c3ccccc23)C2c3ccccc3C(=O)N21)C(=O)N1CCC[C@@H]1C(=O)O (some centres not stated)	-	.	-	-
CCc1c(C)nc2cc(-c3ccc(Cl)cc3)[nH]n2c1=O	3.7µM	.	?	2.3µM
O=S(=O)(c1ccc(Cl)cc1)N1CCCc2ccccc21	-	.	-	-
O=C(CSc1nnnn1-c1ccccc1)CSc1nnnn1-c1ccccc1	?	-	-	?
COc1ccc(-n2c(-c3ccc(Br)cc3)n[nH]c2=S)cc1	?	.	-	?
Cn1cc([N+](=O)[O-])c(C(=O)Nc2ccn(C34CC5CC(CC(C5)C3)C4)n2)n1	-	-	-	?
CCOc1ccc(NC(=O)C2CC(=O)N(c3ccccc3F)C2)cc1 (configuration not stated)	-	-	.	-
Cc1ccc(S(=O)(=O)N2CCCC2CNC(=O)C(=O)Nc2ccc(F)cc2)cc1 (configuration not stated)	21µM	-	-	16µM
O=C(Cn1c(-c2ccccc2Cl)nc2ccccc21)Nc1cccc(Cl)c1	-	-	-	-
Nn1c(Cc2cccc3ccccc23)nnc1SCc1c(Cl)cccc1Cl	?	-	-	16µM
Cc1ccc(-c2c(CN3CCN(c4cc(Cl)ccc4C)CC3)csc2C)cc1	16.4µM	-	-	?
Cc1cccc(Nc2nc(Nc3cccc(C)c3)nc(N3CCOCC3)n2)c1	14.6µM	.	?	9.2µM
SMILES	TDP1 cell CPT	TDP1 inh	ClpP mod	TDP1 cell noCPT
CN1C(=O)c2cccc3c(Br)ccc(c23)C1=O	-	.	-	?
CC1(C)CC(=O)C2=C(C1)NC(Nc1nc3ccccc3o1)=NC2c1cccnc1 (configuration not stated)	?	-	?	-
COc1cc(SC)ccc1C(=O)Nc1cc(C)c(OCC(=O)N2CCOCC2)c(C)c1	?	-	-	23.1µM
Cc1cc(Cl)ccc1-c1nc(NC(C)C)nc2ccsc12	18µM	.	-	23µM
Cn1c(=O)c2c(ncn2CC(=O)OCC(=O)c2ccc(Br)cc2)n(C)c1=O	16µM	.	-	26µM
FC(F)(F)c1ccc(-c2noc(CN3CCCN(C4CCCCC4)CC3)n2)cc1	21µM	-	-	21µM
COC(=O)C1=C(N)Oc2cc(N(C)C)ccc2C1c1ccccc1OC (configuration not stated)	4.61µM	-	-	4.61µM
CCc1ccccc1NC(=O)c1cc(S(=O)(=O)N2CCc3ccccc32)cn1C	-	.	-	-
Cc1ccc2nc(-c3ccc(N4C(=O)CC(N5CCN(CCO)CC5)C4=O)cc3)sc2c1 (configuration not stated)	?	-	-	14.6µM
CCOC(=O)c1ccc(Nc2nc(C)cc(C)c2C#N)cc1	-	-	?	-
Cc1cc([N+](=O)[O-])cc2c1NC(c1ccccn1)C1CC=CC21 (configuration not stated)	?	-	-	-
CCc1ccc(N2C(=O)CN(Cc3cc(OC)c(OC)c(OC)c3)C2=S)cc1	16µM	-	-	23µM
CCOC(=O)c1c(NC(=O)CSc2nc3cc(Cl)ccc3c(=O)n2Cc2ccco2)sc(C(=O)N(C)C)c1C	?	-	.	?
CC(NC(=O)C1CCCN1C(=O)OC(C)(C)C)C(=O)OCc1ccccc1 (configuration not stated)	23.1µM	.	-	?
O=C(Cn1c(=O)[nH]c2ccsc2c1=O)N1CCN(c2ccc(F)cc2)CC1	-	-	-	?
CCCCN(CCCC)C(=O)c1cc2c(=O)n3cccc(C)c3nc2s1	?	-	-	?
CC(=O)Nc1ccc(S(=O)(=O)N2CCN(c3cc(C)ccc3C)CC2)cc1	16µM	-	-	?
COC(=O)C1CCN(C(=O)COC(=O)c2oc3ccc(OC)cc3c2C)CC1	-	-	-	-
CCOC(=O)C[n+]1cccc(Br)c1	-	.	-	-
COc1ccc(S(=O)(=O)Nc2cccc(N(C)S(C)(=O)=O)c2)cc1Br	?	-	-	21µM
CC(=O)Nc1cc2nn(-c3ccccc3)nc2cc1Cl	-	-	20µM	-
NC(=O)C1CCN(C(=O)/C(=C/c2ccccc2)NC(=O)c2ccccc2)CC1	-	.	-	-
COc1ccc(-c2cc(C(C)=O)c(C)n2CCC(=O)Nc2cc(Cl)ccc2C)cc1	21µM	-	-	18µM
CC(C)C[C@H]1CNC(=S)N1CC1CCCN1C[C@H](CC(C)C)N1C[C@H](CC(C)C)N(CC2CCCCCC2)C1=S (some centres not stated)	18µM	.	-	16µM
O=C(CSc1nc2ccccc2[nH]1)N1CCN(c2ccc(F)cc2)CC1	?	-	-	?
SMILES	TDP1 cell CPT	TDP1 inh	ClpP mod	TDP1 cell noCPT
CN(c1ccccc1)S(=O)(=O)c1cccc(C(=O)Nc2nn[nH]n2)c1	-	-	.	-
C=C[C@]1(C)C[C@@H](OC(=O)CSCCN(CC)CC)[C@]2(C)C(C)CC[C@]3(CCC(=O)[C@H]32)[C@@H](C)[C@@H]1O (some centres not stated)	8.2µM	.	-	8.2µM
CCOc1cc(CNCCc2ccc(S(N)(=O)=O)cc2)ccc1OCC(=O)NC1CCCCC1	?	-	-	23µM
Cc1cc(C(=O)NCc2nnc3n2CCN(Cc2ccc(C)c(C)c2)CC3)c(C)o1	-[9.04 µM]	.	.	-
COc1ccc(Cn2c(/C=C/c3ccccc3)nc3ccccc32)cc1	?	.	?	-
O=C(Nc1ccc2c(c1)OCCO2)C(=O)c1c[nH]c2ccccc12	10µM	-	-	?
Cc1cc(=O)[nH]c(SCC(=O)C23CC4CC(CC(C4)C2)C3)c1C#N	8.2µM	-	-	18.4µM
